Hits are enriched below; roughly 3.4% of the tested compounds scored in any of these assays.
PLCg1 inh = PLC-gamma1 enzyme inhibitors, primary screen, biochemical, fluorescence, purified enzyme; 1-phosphatidylinositol 4,5-bisphosphate phosphodiesterase gamma-1 (Homo sapiens), P19174; fluorogenic substrate; inhibition, % at 12.2 µM; 0.84% of 370,000 active; AID 720700, 2013; in the data active means inhibition above about 9.5%
ADAM10 inh = human ADAM10 inhibitors, primary screen, biochemical, QFRET, HTS. inhibition, % at 7 µM. 0.62% of 370,000 active. recombinant ADAM10, EDANS/DABCYL FRET peptide cleavage, 3 h. AID 720582, 2013. Disintegrin and metalloproteinase domain-containing protein 10 (Homo sapiens), O14672;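 active means inhibition above a per-campaign cutoff equal to the mean of compounds falling between control-based bounds plus 3 SD, cut at about 20% in these data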;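 further: 0% = DMSO wells while the 100% control is not disclosed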
Target sequence (O14672 214-748 limits assumed): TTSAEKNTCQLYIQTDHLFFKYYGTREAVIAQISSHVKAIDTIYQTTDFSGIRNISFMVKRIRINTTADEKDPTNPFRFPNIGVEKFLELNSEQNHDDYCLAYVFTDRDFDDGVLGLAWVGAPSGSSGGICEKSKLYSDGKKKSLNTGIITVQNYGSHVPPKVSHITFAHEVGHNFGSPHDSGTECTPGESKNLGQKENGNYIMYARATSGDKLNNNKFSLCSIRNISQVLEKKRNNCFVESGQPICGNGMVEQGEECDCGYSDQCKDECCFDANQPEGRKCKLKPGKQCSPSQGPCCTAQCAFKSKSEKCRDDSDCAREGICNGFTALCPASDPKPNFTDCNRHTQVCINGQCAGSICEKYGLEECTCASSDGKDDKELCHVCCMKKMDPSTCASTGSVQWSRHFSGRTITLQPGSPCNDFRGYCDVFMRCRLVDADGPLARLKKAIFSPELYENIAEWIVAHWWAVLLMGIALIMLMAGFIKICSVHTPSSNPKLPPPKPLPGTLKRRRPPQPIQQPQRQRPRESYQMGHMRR
PLCb3 inh = human PLC-beta3 inhibitors, primary screen, biochemical, fluorescence; 1-phosphatidylinositol 4,5-bisphosphate phosphodiesterase beta-3 (Homo sapiens), Q01970; Purified PLC-beta3, fluorogenic substrate; inhibition, % at 12.2 µM; 0.18% of 370,000 active; AID 720704, 2013; in the data active means inhibition above about 11%;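 further: 0% = median of compound wells on plate and 100% = full blocker control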
proKLK7 act = proKLK7 zymogen activators, primary screen, biochemical, fluorescence intensity; Kallikrein-7 (Homo sapiens), P49862; AID 652039, 2013; purified proKLK7, EDANS-DABCYL substrate fluorescence; 100% is mature enzyme control, 0% vehicle; activation, % at 7 µM; 0.9% of 370,000 active;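 active means activation above the mean of all tested compounds plus 3 SD, computed per campaign excluding outliers beyond control limits, cut at about 13% in these data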
HGIII-sPLA2 inh = human group III sPLA2 inhibitors, primary screen, biochemical, QFRET, BODIPY PC-A2 liposome substrate | Group 3 secretory phospholipase A2 (Homo sapiens), Q9NZ20 | QFRET BODIPY PC-A2 liposome hydrolysis, fluorescence | inhibition, % at 12.2 µM | 0.56% of 370,000 active | AID 743126, 2013;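 active means inhibition above mean plus 3 SD of compounds lying within the high and low control bounds, cut at about 19% in these data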;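 further: 0% = median of test compound wells and 100% = no enzyme DMSO wells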
ADAM17 inh = ADAM17 inhibitors, primary screen, biochemical, QFRET. Disintegrin and metalloproteinase domain-containing protein 17 (Homo sapiens), P78536. inhibition, % at 6.95 µM. 0.83% of 370,000 active. recombinant ADAM17, EDANS/DABCYL FRET peptide cleavage;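 active means inhibition above the mean of compounds lying between control limits plus 3 SD, set per campaign, cut at about 8.5% in these data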;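 further: 0% = DMSO-only wells as the low control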
proKLK7 act conf = proKLK7 zymogen activators, confirmation, biochemical, fluorescence intensity, triplicate; shares compounds with proKLK7 act; purified proKLK7, EDANS-DABCYL substrate fluorescence; scaled: vehicle 0, mature enzyme 100; 68% of 3,200 active; activation, % at 7 µM; AID 686949, 2013;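 active means activation, as change over the incubation, above the mean of all tested compounds plus 3 SD, cut at about 13% in these data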
EDANS interfere = EDANS-DABCYL substrate optical interference, artefact control for kallikrein-7 zymogen activator project, biochemical, fluorescence intensity, high throughput; AID 686952, 2013; activation, % at 7 µM; 80% of 3,200 active; no enzyme, 4 h; solvent 0%, active enzyme control 100%; shares compounds with proKLK7 act;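 active means activation above the all-compound mean plus 3 SD, ignoring values outside control-based bounds, cut at about 4.8% in these data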;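 further: value is the 4 h activation minus the activation read at time zero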
Active calls of the source: *; i = inactive; nt = not tested or not shown.

SMILES | PLCg1 inh | ADAM10 inh | PLCb3 inh | proKLK7 act | HGIII-sPLA2 inh | ADAM17 inh | proKLK7 act conf | EDANS interfere
Cc1cccn2c(=O)c3cc(C(=O)NCC4CCCO4)c(=N)n(Cc4cccnc4)c3nc12 (stereo not given) | i | i | i | 147.8* | 8.2 | i | 48.7* | 60.1*
C[C@H](O)[C@@H]1CN2CCc3c([nH]c4ccccc34)[C@@H]2C[C@@H]1N(C)C(=O)Nc1ccc(F)cc1 | -325.0 | -217.8 | -470.8 | 15.7* | -0.7 | -59.9 | 2.9 | 1.9
Nc1[nH]c(C(=O)c2ccccc2)c(-c2ccc([N+](=O)[O-])cc2)c1C(=O)NCCc1c[nH]c2ccccc12 | 2.7 | 8.5 | -0.2 | -0.3 | -16.4 | 1.1 | nt | nt
CNc1cncc(-c2cccc(C(=O)N(C)C)c2)n1 | i | i | i | 50.8* | 3.2 | i | 60.2* | 63.3*
Cc1ccc(S(=O)(=O)N(C)CC(=O)NNC(=O)Cc2cccc(F)c2)cc1 | 4.0 | 3.9 | -3.8 | -0.6 | -9.8 | -0.6 | nt | nt
Cc1cccc(Oc2coc3cc(O)ccc3c2=O)c1 | i | -481.5 | i | -8.2 | -12.8 | -205.4 | nt | nt
N#Cc1ccc(Cn2ccc3ccc(-c4ccc5ccn(C(=O)C6CCCCC6)c5c4)cc32)cc1 | -103.2 | -27.0 | -142.9 | -1.4 | 11.5 | -10.2 | nt | nt
COc1cc2c(cc1OC)CN(CCC(C)c1ccc(Cl)cc1)CC2 (stereo not given) | -15.6 | -56.9 | -16.4 | 20.9* | -14.3 | -24.0 | 148.0* | 144.9*
CCOC(=O)C1=C(c2ccccc2)Nc2ncnn2C1c1ccc(OC)c(OC)c1OC (stereo not given) | -11.0 | 1.8 | -15.8 | 0.2 | -2.7 | -7.2 | nt | nt
CCOC(=O)[C@]12CCCC3=C1N(CCC3)C(=O)[C@@H](CC(=O)NCCCOC)C2 | 3.9 | 3.0 | 1.2 | 0.0 | 7.1 | -0.7 | nt | nt
N=c1c(C(=O)NCC2CCCO2)cc2c(=O)n3ccccc3nc2n1Cc1cccnc1 (stereo not given) | i | i | i | 134.0* | -2.8 | i | 34.7* | 32.9*
COc1ccccc1N(C)S(=O)(=O)c1ccc(C(=O)N(C)Cc2cccc(OC)c2OC)cc1 | 5.6 | 0.4 | 2.5 | -0.1 | -10.1 | 2.9 | nt | nt
COc1cccc2[nH]c3c(N4CCC(C(N)=O)CC4)ncnc3c12 | -456.5 | i | -486.1 | 25.3* | 3.2 | i | 46.6* | 42.9*
CCCN1C(=O)c2ccccc2NC1c1ccc(Cl)c(Cl)c1 (stereo not given) | -202.8 | i | -279.2 | 0.9 | 6.4 | -242.6 | nt | nt
CC(C)NC(=O)CSc1ccccc1C(=O)N1CCN(S(=O)(=O)Cc2ccccc2)CC1 | 10.6* | 0.4 | -1.6 | 0.1 | 3.1 | 0.9 | nt | nt
O=C(O)c1ccccc1/C=N/NC(=O)c1cc(-c2ccco2)nc2ccccc12 | -367.6 | i | i | 15.4* | 8.4 | -188.4 | 28.8* | 31.5*
CN1C/C(=C/c2ccccc2)N2C(=O)C[C@@H](c3ccccc3)N=C12 | -10.0 | -4.1 | -7.6 | 0.2 | 1.9 | -3.0 | nt | nt
O=S(=O)(Nc1ccc(Br)cc1)N1CCOCC1 | 3.4 | -5.2 | -2.2 | 0.1 | -4.5 | 0.8 | nt | nt
CN1C(=O)c2cccc3c(S(N)(=O)=O)ccc1c23 | i | -462.9 | i | 71.2* | 13.7 | -174.5 | 56.2* | 66.3*
O=C(CN1C(=O)NC2(CCCCC2)C1=O)Oc1ccc2ccc(=O)oc2c1 | i | i | i | 127.0* | 10.6 | i | 62.0* | 65.4*
C[C@H](O)[C@@H]1C(=O)N2CCc3c([nH]c4ccccc34)[C@@H]2C[C@@H]1N(C)C(=O)Nc1ccc(Br)cc1 | -255.0 | i | -284.8 | 37.3* | -12.7 | -191.1 | 2.1 | 3.8
Cc1cccc(/N=C2/NC(=O)C(Cc3ccccc3)S2)n1 (stereo not given) | 5.2 | -4.1 | -6.3 | 0.8 | 0.2 | -2.9 | nt | nt
